In PubChem BioAssay AID2444 (National Center for Advancing Translational Sciences (NCATS), 2010):
The other results are listed elsewhere or left out. Results filed as inconclusive are left out. Activity calls are given as the source filed them. Calls come from the whole dose curve.

Biological target: Thyroid hormone receptor beta (Homo sapiens) (UniProt P10828)
Assay: Protein Interaction Secondary Assay for Inhibitors of the Interaction of Thyroid Hormone Receptor and Steroid Receptor Coregulator 2, Alpha Screen
Conditions: AlphaScreen TRb LBD-SRC2 peptide binding, luminescence
Source text: NIH Molecular Libraries Probe Production Network [MLPCN] NIH Chemical Genomics Center [NCGC] MLPCN Grant: DK058080 Assay Provider: R. Kip Guy, St. Jude Children's Research Hospital NCGC Assay Overview: Thyroid receptor (TR) regulates many homeostatic processes including basal metabolism, cardiovascular function, body weight, and lipid trafficking. TR modulators are potential therapeutics for obesity and hyperlipidemias but current thyroid analogs have undesirable side effects, particularly cardiac stimulation. To confirm that inhibitors specifically prevent the interaction of TR with the steroid receptor coregulator 2 (SRC2), an orthogonal TR-SRC2 interaction assay using Alpha Screen (PerkinElmer) was employed. […] Small molecule inhibitors that block the interaction of TR and SRC2 are detected by a decrease in chemiluminescence.
NCGC Assay Protocol Summary: Fifteen uL/well of 100 nM TRb and 100 nM SRC2-2-peg2-biotin in buffer (25 mM HEPES, 100 mM NaCl, 1 mM DTT, 0.1% BSA, 0.01% NP-40) was dispensed into white 384 well Optiplates (PerkinElmer). […] After 30 min incubation, 5 uL of streptavidin donor beads were added and after 90 min incubation, the plates were read by an Envision (Perkin Elmer) to detect luminescence of the donor and acceptor bead interaction (680 nm excitation and 520-620 nm emission).

Thyroid hormone receptor beta (Homo sapiens), sequence (P10828 whole entry, looked up): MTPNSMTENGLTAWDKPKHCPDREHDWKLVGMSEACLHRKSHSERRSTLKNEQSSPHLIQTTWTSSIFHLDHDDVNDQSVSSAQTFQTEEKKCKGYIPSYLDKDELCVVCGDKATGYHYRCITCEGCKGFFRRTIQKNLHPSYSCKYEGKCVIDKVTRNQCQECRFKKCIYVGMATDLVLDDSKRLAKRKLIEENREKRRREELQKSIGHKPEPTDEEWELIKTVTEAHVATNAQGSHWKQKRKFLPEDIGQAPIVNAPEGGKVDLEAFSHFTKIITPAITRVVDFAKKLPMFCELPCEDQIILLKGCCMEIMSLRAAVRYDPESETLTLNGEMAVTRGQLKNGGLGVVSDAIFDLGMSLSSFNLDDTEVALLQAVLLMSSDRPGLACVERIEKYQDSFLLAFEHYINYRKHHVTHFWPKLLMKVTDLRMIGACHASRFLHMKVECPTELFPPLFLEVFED

Compound | outcome
O=C(COC(=O)c1cccc([N+](=O)[O-])c1)NC1C2CC3CC(C2)CC1C3 (stereo unspecified) | inactive
